Experiments:
Details in all cases: concentration: 1 μM, replicates: in singlicate; n = 1
MST1R = test system: MST1R
MST1 = test system: T1, MST1
T1 construct: gene STK4

MST2 = test system: T2, MST2
T2 construct: gene STK3

MST3 = test system: T3, MST3
T3 construct: gene STK24

MST4 = test system: MST4
MTOR = test system: MTOR
MUSK = test system: MUSK
MYLK2 = test system: MYLK2
MYLK4 = test system: MYLK4
MYLK = test system: MYLK
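Note: KINOMEscan kinase panel screen.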

Row | Structure (SMILES) | %Inh (MST1R) [%] | %Inh (MST1) [%] | %Inh (MST2) [%] | %Inh (MST3) [%] | %Inh (MST4) [%] | %Inh (MTOR) [%] | %Inh (MUSK) [%] | %Inh (MYLK2) [%] | %Inh (MYLK4) [%] | %Inh (MYLK) [%]
1 | COc1ccc2cc(-c3nc(-c4ccccc4C(C)C)[nH]c3-c3ccncc3)ccc2c1 [SB-660566] | 42 | 7 | 58 | 0 | 0 | 31 | 18 | 15 | 4 | 0
2 | FC(F)(F)c1ccccc1-c1cc(-c2c[nH]nc2-c2ccccn2)ccn1 [GW679396] | 13 | 4 | 0 | 5 | 0 | 0 | 0 | 26 | 0 | 8
3 | CSc1ccc(-c2nc3n(c2-c2ccncc2)CCC3)cc1 [SKF-105561] | 0 | 0 | 9 | 0 | 20 | 0 | 0 | 3 | 0 | 0
4 | c1ccc(-c2ccnc3[nH]ccc23)cc1 [SB-693578] | 9 | 3 | 4 | 0 | 0 | 29 | 0 | 0 | 0 | 12
5 | CN1c2ccc(-c3ccc(C(N)=O)cc3)cc2-c2[nH]ncc2S1(=O)=O | 0 | 0 | 0 | 0 | 2 | 14 | 0 | 0 | 0 | 73
6 | Cc1nccc(-c2c(-c3ccc(F)cc3)ncn2CCCN2CCOCC2)n1.Cl [SB-282975] | 0 | 7 | 5 | 0 | 5 | 21 | 0 | 6 | 0 | 30
7 | O=C(Nc1n[nH]c2nc(-c3ccco3)c(Br)cc12)C1CCN(Cc2ccccc2)C1.O=C(O)[C@H](O)[C@@H](O)C(=O)O (stereo not shown) [SB-742034] | 7 | 0 | 46 | 13 | 9 | 0 | 0 | 89 | 25 | 3
8 | Cc1ccc(NC(=O)Nc2ccc(Cl)cc2)cc1-c1ccc(C(=O)Nc2ccncc2)cc1 [GSK1398472] | 20 | 8 | 0 | 0 | 0 | 18 | 11 | 0 | 0 | 2
9 | CS(=O)(=O)CCNCc1nc(-c2ccc3ncnc(Nc4ccc(OCc5ccccc5)c(Cl)c4)c3c2)cs1.Cl [GW582764] | 14 | 0 | 0 | 0 | 0 | 8 | 0 | 3 | 0 | 0
10 | Cc1cccc2c(-c3ccncn3)c(-c3ccc(F)cc3)nn12 [GW515532] | 26 | 7 | 0 | 15 | 0 | 9 | 12 | 0 | 0 | 0
11 | COc1cccc(C2=C(Nc3cc(Cl)c(O)c(Cl)c3)C(=O)NC2=O)c1 [SB-390767] | 13 | 100 | 29 | 0 | 0 | 44 | 5 | 10 | 9 | 0
12 | COc1ccc(Nc2nccc(NCCNC(=O)Nc3cc(C)ccc3C)n2)cc1 [GSK1379899] | 15 | 8 | 0 | 0 | 0 | 0 | 0 | 14 | 0 | 0
13 | O=C(Nc1n[nH]c2nc(-c3cccs3)c(Br)cc12)C1CCCC1 [SB-743341] | 17 | 0 | 51 | 0 | 2 | 12 | 37 | 97.7 | 17 | 24
14 | COc1ccc(Nc2nccc(N3CCC(NC(=O)C(C)c4ccc(Cl)cc4)C3)n2)cc1 (stereo not shown) [GSK1379735] | 39 | 44 | 26 | 0 | 3 | 26 | 24 | 3 | 2 | 11
15 | CC(=O)c1cccc(NC(=O)NC2CCN(c3ccnc(Nc4ccc(F)cc4)n3)C2)c1 (stereo not shown) [GSK1379710] | 31 | 0 | 22 | 3 | 0 | 21 | 8 | 0 | 21 | 11
16 | Cc1ccc(NC(=O)Nc2ccccc2F)cc1-c1ccc(C(=O)Nc2ccncc2)cc1 [GSK1398477] | 33 | 22 | 7 | 0 | 0 | 11 | 31 | 19 | 7 | 23
17 | Cc1c(Cn2c3ccccc3n3c(=O)cc(N4CCOCC4)nc23)cccc1C(F)(F)F [GSK2306394] | 0 | 15 | 12 | 2 | 0 | 3 | 6 | 17 | 0 | 2

Row | Structure (SMILES) | %Inh (MST1R) [%] | %Inh (MST1) [%] | %Inh (MST2) [%] | %Inh (MST3) [%] | %Inh (MST4) [%] | %Inh (MTOR) [%] | %Inh (MUSK) [%] | %Inh (MYLK2) [%] | %Inh (MYLK4) [%] | %Inh (MYLK) [%]
18 | COc1cc2ncnc(Nc3cccc(Br)c3)c2cc1OC.Cl [GI230329] | 30 | 0 | 0 | 1 | 0 | 0 | 0 | 7 | 5 | 0
19 | CNC(=O)c1ccc(C)c(-n2c(C)cc(OCc3ccc(F)cc3F)c(Br)c2=O)c1 | 0 | 0 | 0 | 0 | 0 | 33 | 6 | 9 | 3 | 0
20 | CC[C@@H]1CO[C@H](C(=O)Nc2ccccc2)CN1c1cc(-c2ccc3c(N)n[nH]c3c2)nc(NC)n1 [GSK2376236] | 26 | 0 | 10 | 0 | 0 | 9 | 2 | 8 | 10 | 22
21 | Cc1ccccc1Cn1ccn2c(=O)cc(N3CCOCC3)nc12 [GSK2269905] | 17 | 0 | 0 | 0 | 0 | 9 | 2 | 8 | 0 | 0
22 | COC(=O)c1cccc(NC(=O)NC2CCN(c3ccnc(Nc4ccc(OC)cc4)n3)C2)c1 (stereo not shown) [GSK1379746] | 42 | 0 | 10 | 0 | 0 | 19 | 0 | 4 | 0 | 0
23 | COC(=O)c1cccc(NC(=O)NC2CCN(c3ccnc(Nc4ccc(F)cc4)n3)C2)c1 (stereo not shown) [GSK1379725] | 39 | 0 | 0 | 0 | 0 | 7 | 0 | 0 | 0 | 0
24 | CNc1cc(-c2ccc3c(N)n[nH]c3c2)nc(N)n1 [GSK2224810] | 27 | 0 | 0 | 24 | 0 | 0 | 0 | 64 | 56 | 10
25 | COc1ccc(Nc2nccc(N3CCC(NC(=O)C(C)c4ccc(Cl)cc4)CC3)n2)cc1 (stereo not shown) [GSK1379812] | 54 | 44 | 0 | 0 | 0 | 3 | 0 | 6 | 6 | 4
26 | Fc1ccc(-c2nc3n(c2-c2ccncc2)CCS3)cc1 [GI98581] | 39 | 29 | 25 | 0 | 0 | 12 | 15 | 14 | 0 | 12
27 | CC(C)c1cc(-c2ccc3c(N)n[nH]c3c2)nc(N)n1 [GSK2250882] | 3 | 0 | 0 | 8 | 0 | 11 | 0 | 23 | 39 | 26
28 | CCc1ccc(-c2ccc3c(c2)-c2n[nH]cc2S(=O)(=O)N3C)cc1 | 0 | 8 | 0 | 0 | 0 | 0 | 0 | 0 | 0 | 0
29 | NS(=O)(=O)c1cccc(N/C=C2\C(=O)Nc3ccc(S(=O)(=O)Cc4c(Cl)cccc4Cl)cc32)c1 [GSK398099] | 17 | 0 | 1 | 0 | 0 | 11 | 7 | 0 | 1 | 18
30 | Fc1ccc(-c2nn3cccc(F)c3c2-c2ccncc2)cc1 [GW475620] | 18 | 30 | 0 | 0 | 0 | 20 | 11 | 0 | 0 | 14
31 | Nc1cccc(-c2ccc3c(N)n[nH]c3c2)n1 [GSK2192730] | 33 | 0 | 21 | 9 | 0 | 15 | 4 | 90 | 72 | 34
32 | CC(=O)c1c(C)c2cnc(Nc3ccn(C)n3)nc2n(C2CCCC2)c1=O | 4 | 2 | 0 | 10 | 0 | 14 | 0 | 0 | 0 | 0
33 | CC(C)c1ccc(O)cc1Nc1ccnc2ccc(C(F)(F)F)cc12 [GW482059] | 0 | 0 | 0 | 0 | 0 | 6 | 3 | 3 | 0 | 3
34 | CC(=O)c1c(C)c2cnc(Nc3ccc(N4CCNCC4)cn3)nc2n(C2CCCC2)c1=O | 6 | 0 | 0 | 5 | 0 | 55 | 8 | 6 | 0 | 9
